Shown are actives, neighbours in structure and some others; about 1.1% of the full set was active somewhere.
ASM inhibitor = Inhibitors of Secretory Acid Sphingomyelinase (S-ASM): qHTS; placental ASM, HMU-PC fluorogenic substrate, 60 min; Potency, µM (doses to about 57.5 µM), actives largely listed as inhibitors; actives 0.006% (n = 340,000); AID 504937, 2011
Target sequence (P17405 47-631 limits assumed): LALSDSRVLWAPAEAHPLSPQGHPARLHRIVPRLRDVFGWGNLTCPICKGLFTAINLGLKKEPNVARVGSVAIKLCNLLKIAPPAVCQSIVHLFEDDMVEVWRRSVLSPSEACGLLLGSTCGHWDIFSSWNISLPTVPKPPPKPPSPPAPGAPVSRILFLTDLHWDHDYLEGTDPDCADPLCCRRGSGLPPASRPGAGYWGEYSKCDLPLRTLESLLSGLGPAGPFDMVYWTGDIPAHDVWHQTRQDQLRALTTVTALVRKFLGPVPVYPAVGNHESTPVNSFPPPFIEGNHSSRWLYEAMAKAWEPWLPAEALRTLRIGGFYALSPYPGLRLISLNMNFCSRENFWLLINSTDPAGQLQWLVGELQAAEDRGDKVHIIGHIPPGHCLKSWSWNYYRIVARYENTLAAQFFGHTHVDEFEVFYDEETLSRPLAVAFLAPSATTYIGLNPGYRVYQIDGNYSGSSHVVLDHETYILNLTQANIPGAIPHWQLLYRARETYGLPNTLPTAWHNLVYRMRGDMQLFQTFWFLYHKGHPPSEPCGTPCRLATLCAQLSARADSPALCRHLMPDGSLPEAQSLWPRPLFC
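Human placenta-derived ASM preincubated with compound 10 min at room temperature, then reacted with 9 uM (final) fluorogenic HMU-PC substrate for 60 min at 37 C. Stop solution raises pH to 10; fluorescence read at Ex 386/Em 447 nm.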
RXFP1 antagonist = qHTS Assay for Antagonists of the Relaxin Receptor RXFP1 | actives 0.59% (n = 350,000) | HEK293-RXFP1, relaxin-stimulated cAMP HTRF, 30 min; hits give low values | Relaxin receptor 1 (Homo sapiens), Q9HBX9 | activity change, negative = inhibition, % at 57.5 µM | AID 1259400, 2018;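 active = activity change of -60% or lower, but not beyond a set lower limit; inconclusive = change between -60% and -40%, or beyond the set limit; inactive = change above -40%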
RXFP1 ag = qHTS Assay for Agonists of the Relaxin Receptor RXFP1 | Relaxin receptor 1 (Homo sapiens), Q9HBX9 | HEK293T-RXFP1 cAMP TR-FRET, 30 min; response scale: percent of porcine relaxin response, buffer zero | Potency, µM (titrated, usually from 57.5 µM), hits mostly activators | actives 0.3% (n = 370,000); also: nearly all actives have a fitted effect of over 60% in size
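cAMP rise read by TR-FRET after 30 min, 37C compound exposure (up to 58 uM) in RXFP1-transfected HEK293 cells with Ro 20174 present. EC50 from Hill-equation fits, with 29 nM porcine relaxin as 100% and buffer as basal.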
Integrin act MD = qHTS for Activators of Integrin-Mediated Alleviation for Muscular Dystrophy; alpha7betagal myoblasts, beta-gal FDG fluorescence, 48 h; actives 0.064% (n = 350,000); Potency, µM (highest dose often 38.3 µM), most hits filed as activators; AID 624291, 2012; also: nearly all actives have a fitted effect of over 60% in size
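Alpha7betagal+/- myoblasts (passage 13) were plated 16-24 hr, then exposed to compounds (1:260 dilution of DMSO stock) for 48 hours at 37C. After MPER lysis, β-galactosidase reporter activity was read as FDG fluorescence (ex 480/em 540) after 30 minutes.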
gsp antagonist = qHTS for Antagonists of gsp, the Etiologic Mutation Responsible for Fibrous Dysplasia/McCune-Albright Syndrome: qHTS; Potency, µM (doses to about 76.9 µM), most hits filed as inhibitors; gsp-mutant cells, cAMP HTRF, 30 min; actives 0.4% (n = 340,000); AID 624288, 2012; calls by dose curve; cell line not stated here;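 also: intracellular cAMP measured with PDE inhibitor Ro 20-1724 present during compound exposure; nearly all actives have a fitted effect of over 65% in size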
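G418-selected cells were plated in DMEM/10% FBS for 16-24 h at 37C, then treated with compounds plus the PDE inhibitor […] (300 uM solution added) for 30 min at 37C. Intracellular cAMP was measured by HTRF after 30 min lysis at room temperature.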
gsp ag = qHTS for Agonist of gsp, the Etiologic Mutation Responsible for Fibrous Dysplasia/McCune-Albright Syndrome: qHTS; actives 0.13% (n = 340,000); gsp mutant cells, cAMP HTRF, 30 min; Potency, µM (titrated, usually from 76.9 µM), hits mostly activators; AID 624287, 2012; active = well fitted activation curve with a large enough effect; inconclusive = small, poorly fitted or top-dose-only effect, or another doubt; inactive = no such curve, though single readings can be large or run the other way; cell line not stated here;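 also: phosphodiesterase inhibitor Ro 20-1724 added with compounds to block cAMP breakdown; nearly all actives have a fitted effect of over 60% in size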
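Cells stably selected in G418 were plated at 2000/well, grown 16-24 hr, then given compounds in DMSO with the PDE inhibitor […] (300 uM solution added) for 30 min at 37C; cAMP was read by HTRF.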
A number is an active result; – = inactive; ? = inconclusive; · = no result given; [ ] = remark or other dose. Unless noted, calls follow the shape of the dose curve; as a rule, active = well fitted curve in the direction sought with a large enough effect; inconclusive = small, poorly fitted or top-dose-only effect, or another doubt; inactive = no such curve, though single readings can be large; an effect the other way counts as inactive or inconclusive.

SMILES | ASM inhibitor | RXFP1 antagonist | RXFP1 ag | Integrin act MD | gsp antagonist | gsp ag
COc1cccc(CNc2ncc(Br)cc2Br)c1O | – | -78 | – | – | – | –
Cc1ccc(S(=O)(=O)c2nc(-c3cccs3)oc2SC(C)C)cc1 | · | – | – | · | · | ·
COc1ccccc1N(Cc1ccccc1)S(=O)(=O)c1cccc(C(=O)N2CCCCC2)c1 | – | – | · | ? | ? | –
COc1cc2[nH]c(=S)n(CC3CCCO3)c(=O)c2cc1OC (centres undefined) | – | -93.6 | – | – | – | –
COc1cccc2sc(NC(=O)c3ccc(S(=O)(=O)N4CCC(C)CC4)cc3)nc12 | · | · | – | · | · | ·
Nc1ccc2c(c1)CN1C(=O)c3ccccc3C1=N2 | · | – | · | · | · | ·
COc1cc(-c2cc(C(=O)Nc3ccc(S(N)(=O)=O)cc3)c3ccccc3n2)cc(OC)c1OC | – | – | – | – | ? | ?
COCCN1C(=O)c2[nH]nc(-c3ccccc3O)c2C1c1ccc(Cl)c(Cl)c1 (centres undefined) | · | -70.0 | – | · | · | ·
O=C(CC1C(=O)N(c2ccccc2)C(=S)N1c1ccccc1)c1ccccc1 (centres undefined) | – | – | – | ? | – | –
O=C1NC(=S)S/C1=C/c1ccc(N2CCOCC2)o1 | – | – | – | – | ? | –
CC(C)c1ccc(S(=O)(=O)c2nnn3c2nc(N2CCCC2)c2sccc23)cc1 | · | – | – | · | · | ·
COc1ccc(OC)c(NC(=O)C(C)OC(=O)c2cc3ccccc3[nH]2)c1 (centres undefined) | – | · | · | ? | 22µM | –
O=S(=O)(Nc1c(S(=O)(=O)c2ccccc2)c2nc3ccccc3nc2n1C1CCCCC1)c1ccccc1 | – | -72 | – | – | – | –
CCc1ccc(NC(=O)CC2C(=O)OCCN2CC)cc1 (centres undefined) | · | · | – | · | · | ·
Cc1cc(N2CCN(S(=O)(=O)c3ccc(Cl)cc3)CC2)c2ccccc2n1 | – | – | – | – | 50.1µM | –
COCc1nnc(NC(=O)c2ccc(S(=O)(=O)N3CCCc4ccccc43)cc2)o1 | – | – | – | – | – | –[15.4 µM]
CCCCNC(=O)c1cnn2c(C)c(Cc3c(C)cc(C)cc3C)c(C)nc12 | · | -60.9 | – | · | · | ·
Cn1c(/C=N/Nc2nc3ccccc3[nH]2)nc2ccccc21 | – | – | – | – | – | –
CC(C)NC(=O)C1CCN(C(=O)c2cc3sccc3n2Cc2ccc(F)cc2)CC1 | – | – | – | – | 32µM | –
Cc1cccc(N(C)C(=S)Oc2ccc3ccccc3c2)c1 | – | -71 | – | · | – | ·
Cc1ccc(-n2c(-c3ccc(Br)cc3)nc3c(cnn3-c3ccccc3)c2=O)cc1 | · | – | – | · | · | ·
O=C(Nc1ccccc1)Nc1cc(Cl)cc(Cl)c1 | – | – | – | – | ? | –
CSc1ccc(S(=O)(=O)N(C)Cc2ccccc2)cc1 | – | – | – | – | 35µM | –
CCc1ccc(NC(=O)CSC2=Nc3ccccc3C3=NC(CC(=O)NC4CCCCC4)C(=O)N23)cc1 (centres undefined) | · | -70.3 | – | · | · | ·
O=C(c1ccco1)N1CCN(Cc2cc(=O)c(OCc3ccccc3)co2)CC1 | · | – | – | – | – | 20µM
Cc1ccccc1CNC(=O)c1ccc(CS(=O)Cc2ccc(Cl)cc2)o1 (centres undefined) | · | – | – | · | · | ·
COCC(=O)Nc1nc2ccccc2s1 | – | – | – | – | – | –
COc1ccc(C2CC(=O)c3cc(-c4nc(-c5ccc(Cl)cc5)cs4)c(=O)[nH]c3C2)cc1 (centres undefined) | · | – | – | · | · | ·
NS(=O)(=O)c1ccc(CCNC(=O)C2CCC(Cn3c(=S)[nH]c4ccccc4c3=O)CC2)cc1 (centres undefined) | – | -69 | – | – | – | –

High-throughput results: PubChem, National Center for Advancing Translational Sciences (NCATS)
